# From PubChem BioAssay (NCI)
# The panel holds about 79,000 compounds, 15% with a hit somewhere; the sample as a whole holds those more often. Unmarked numbers belong to inactive results. Calls of active or inactive are those of the source. No stated cut-off is given here; in the data, active means growth inhibition above about 70%; inactive means the rest.
# Assays:
# [1] = NCI Yeast Anticancer Drug Screen. Data for the wt1 strain (AID 149);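 further: 0% = growth of vehicle-treated wt1 cultures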; settings: S. cerevisiae wt1 strain (SPY 50644) growth inhibition, active compounds read high
# Summary of the method: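 Growth inhibition read against vehicle controls after compound exposure of the wt1 yeast strain.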
# [2] = NCI Yeast Anticancer Drug Screen. Data for the rad50EPP+ strain (AID 151);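 further: 0% = growth of vehicle-treated control cultures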; settings: S. cerevisiae rad50 mutant strain, active compounds read high
# Summary of the method: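 Read-out is yeast growth inhibition relative to vehicle; cells used were the rad50EPP+ strain.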
# [3] = NCI Yeast Anticancer Drug Screen. Data for the mgt1 strain (AID 153); settings: S. cerevisiae mgt1 mutant growth inhibition, active compounds read high
# Summary of the method: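 Measured: inhibition of mgt1 yeast growth by compound, normalized to vehicle-treated cultures.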
# [4] = NCI Yeast Anticancer Drug Screen. Data for the rad50 strain (AID 155);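 further: 0% = growth of vehicle-only cultures of the same strain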; settings: S. cerevisiae rad50 strain growth inhibition, active compounds read high
# Summary of the method: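 Readout: growth inhibition relative to vehicle-treated cultures. Compound exposure was carried out in a genetically defined yeast strain deficient in DNA damage repair.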
# [5] = NCI Yeast Anticancer Drug Screen. Data for the mec2-1 strain (AID 157); settings: S. cerevisiae mec2-1 strain, active compounds read high
# Summary of the method: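 Using mec2-1 yeast: add compound, measure growth, express inhibition versus vehicle-treated cultures.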
# [6] = NCI Yeast Anticancer Drug Screen. Data for the rad14 strain (AID 159);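 further: 0% = growth of vehicle-treated control cultures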; settings: S. cerevisiae rad14 strain growth inhibition, active compounds read high
# Summary of the method: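 Growth inhibition vs vehicle controls; genetically altered yeast strain (DNA damage repair defect) treated with test compounds.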
# [7] = NCI Yeast Anticancer Drug Screen. Data for the sgs1 mgt1 strain (AID 161);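 further: 0% = growth of cultures given vehicle only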; settings: S. cerevisiae sgs1 mgt1 strain, active compounds read high
# Summary of the method: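 Compounds are added to genetically altered yeast, and growth is compared with cultures given vehicle alone to give percent inhibition.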
# [8] = NCI Yeast Anticancer Drug Screen. Data for the CLN2oe strain (AID 163);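 further: 0% = growth of vehicle-only control cultures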; settings: S. cerevisiae CLN2oe strain, active compounds read high
# Summary of the method: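 Whole-cell yeast growth assay. A strain engineered for altered cell-cycle control received compound, and inhibition relative to vehicle-treated cultures was recorded.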
# [9] = NCI Yeast Anticancer Drug Screen. Data for the cln2 rad14 strain (AID 165);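 further: 0% = growth equal to vehicle treated cultures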; settings: S. cerevisiae cln2 rad14 strain, active compounds read high
# Summary of the method: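 Yeast strain cln2 rad14, bearing defects in cell cycle control and DNA repair, serves as the test system; values reflect growth inhibition compared with vehicle.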
# [10] = NCI Yeast Anticancer Drug Screen. Data for the bub3 strain (AID 167); settings: S. cerevisiae bub3 mutant strain, active compounds read high
# Summary of the method: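 Readout: yeast growth inhibition, expressed relative to vehicle-only wells. The test organism is a mutant strain from a panel with lesions in DNA repair or checkpoint genes.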
# [11] = NCI Yeast Anticancer Drug Screen. Data for the wt2 strain (AID 169);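 further: 0% = growth of vehicle-treated yeast cultures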; settings: S. cerevisiae wt2 strain growth inhibition, active compounds read high
# Summary of the method: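 Treated yeast vs. vehicle-treated yeast: growth inhibition determined.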
# [12] = NCI Yeast Anticancer Drug Screen. Data for the mlh1 strain (AID 171);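 further: 0% = growth of vehicle-treated control cultures of the same strain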; settings: S. cerevisiae mlh1 strain growth inhibition, active compounds read high
# Summary of the method: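 A yeast strain with a defined genetic lesion serves as the test organism. Cultures receive compound or vehicle, and growth is measured.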
# [13] = NCI Yeast Anticancer Drug Screen. Data for the sgs1 strain (AID 173);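 further: 0% = growth of vehicle-only control cultures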; settings: S. cerevisiae sgs1 mutant, active compounds read high
# Summary of the method: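 A genetically defined yeast mutant is incubated with the test compound, and its growth is compared to that of the same strain given vehicle.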
# [14] = NCI Yeast Anticancer Drug Screen. Data for the mlh1 rad18 strain (AID 175); settings: S. cerevisiae mlh1 rad18 strain growth inhibition, active compounds read high
# Summary of the method: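 Steps: expose repair-defective yeast to compound; measure growth; express inhibition against vehicle-treated controls.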
# [15] = NCI Yeast Anticancer Drug Screen. Data for the rad18 strain (AID 177); settings: S. cerevisiae rad18 mutant growth inhibition, active compounds read high
# Summary of the method: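 Measured value is growth inhibition of a yeast strain bearing a DNA repair alteration, referenced to vehicle-treated cells.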
# [16] = at 5.0 µM (retest, dose inferred, filed as 0.5)
# [17] = at 50.0 µM (retest, dose inferred, filed as 5.0)
structure (smiles),measurement,setting,value
CC1=NN(C(=O)CC(=O)N(C(=O)c2ccccc2)c2ccc(Cl)cc2)C(=O)C1N=Nc1ccc([N+](=O)[O-])cc1 (stereo unspecified),growth inhibition,[1]; at 1.2 µM,-43%
same,growth inhibition,[1]; at 3.7 µM,-1%
same,growth inhibition,[1]; at 11.0 µM,10%
same,growth inhibition,[1]; at 33.0 µM,26%
same,growth inhibition,[1]; at 100.0 µM,37%
same,growth inhibition,[2]; at 1.2 µM,6%
same,growth inhibition,[2]; at 3.7 µM,26%
same,growth inhibition,[2]; at 11.0 µM,39%
same,growth inhibition,[2]; at 33.0 µM,41%
same,growth inhibition,[2]; at 100.0 µM,32%
same,growth inhibition,[3]; at 1.2 µM,0%
same,growth inhibition,[3]; at 3.7 µM,7%
same,growth inhibition,[3]; at 11.0 µM,35%
same,growth inhibition,[3]; at 33.0 µM,62%
same,growth inhibition,[3]; at 100.0 µM,71% (active)
same,growth inhibition,[4]; at 1.2 µM,-3%
same,growth inhibition,[4]; at 3.7 µM,8%
same,growth inhibition,[4]; [16],41%
same,growth inhibition,[4]; at 11.0 µM,50%
same,growth inhibition,[4]; at 33.0 µM,74% (active)
same,growth inhibition,[4]; [17],89% (active)
same,growth inhibition,[4]; at 50.0 µM,84.5% (active)
same,growth inhibition,[4]; at 100.0 µM,74% (active)
same,growth inhibition,[5]; at 1.2 µM,-3%
same,growth inhibition,[5]; at 3.7 µM,8%
same,growth inhibition,[5]; [16],8%
same,growth inhibition,[5]; at 11.0 µM,41%
same,growth inhibition,[5]; at 33.0 µM,67%
same,growth inhibition,[5]; [17],56%
same,growth inhibition,[5]; at 50.0 µM,83.6% (active)
same,growth inhibition,[5]; at 100.0 µM,68%
same,growth inhibition,[6]; at 1.2 µM,-1%
same,growth inhibition,[6]; at 3.7 µM,7%
same,growth inhibition,[6]; at 11.0 µM,23%
same,growth inhibition,[6]; at 33.0 µM,44%
same,growth inhibition,[6]; at 100.0 µM,53%
same,growth inhibition,[7]; [16],-1%
same,growth inhibition,[7]; [17],49%
same,growth inhibition,[7]; at 50.0 µM,77.7% (active)
same,growth inhibition,[8]; at 1.2 µM,-11%
same,growth inhibition,[8]; at 3.7 µM,6%
same,growth inhibition,[8]; at 11.0 µM,48%
same,growth inhibition,[8]; at 33.0 µM,75% (active)
same,growth inhibition,[8]; at 100.0 µM,77% (active)
same,growth inhibition,[9]; [16],63%
same,growth inhibition,[9]; [17],66%
same,growth inhibition,[9]; at 50.0 µM,55.8%
same,growth inhibition,[10]; at 1.2 µM,-5%
same,growth inhibition,[10]; at 3.7 µM,-6%
same,growth inhibition,[10]; [16],4%
same,growth inhibition,[10]; at 11.0 µM,30%
same,growth inhibition,[10]; at 33.0 µM,63%
same,growth inhibition,[10]; [17],67%
same,growth inhibition,[10]; at 50.0 µM,85% (active)
same,growth inhibition,[10]; at 100.0 µM,71% (active)
same,growth inhibition,[11]; at 1.2 µM,-4%
same,growth inhibition,[11]; at 3.7 µM,7%
same,growth inhibition,[11]; at 11.0 µM,64%
same,growth inhibition,[11]; at 33.0 µM,87% (active)
same,growth inhibition,[11]; at 100.0 µM,82% (active)
same,growth inhibition,[12]; at 1.2 µM,0%
same,growth inhibition,[12]; at 3.7 µM,8%
same,growth inhibition,[12]; at 11.0 µM,36%
same,growth inhibition,[12]; at 33.0 µM,59%
same,growth inhibition,[12]; at 100.0 µM,69%
same,growth inhibition,[13]; at 1.2 µM,0%
same,growth inhibition,[13]; at 3.7 µM,14%
same,growth inhibition,[13]; at 11.0 µM,46%
same,growth inhibition,[13]; at 33.0 µM,68%
same,growth inhibition,[13]; at 100.0 µM,69%
same,growth inhibition,[14]; [16],24%
same,growth inhibition,[14]; [17],75% (active)
same,growth inhibition,[14]; at 50.0 µM,81% (active)
O=C1c2ccccc2-c2ccc(NC(=O)C3CCCCC3C(=O)O)cc21 (stereo unspecified),growth inhibition,[1]; at 1.2 µM,0%
same,growth inhibition,[1]; at 3.7 µM,-2%
same,growth inhibition,[1]; at 11.0 µM,-1%
same,growth inhibition,[1]; at 33.0 µM,7%
same,growth inhibition,[1]; at 100.0 µM,40%
same,growth inhibition,[2]; at 1.2 µM,4%
same,growth inhibition,[2]; at 3.7 µM,15%
same,growth inhibition,[2]; at 11.0 µM,22%
same,growth inhibition,[2]; at 33.0 µM,34%
same,growth inhibition,[2]; at 100.0 µM,55%
same,growth inhibition,[3]; at 1.2 µM,-2%
same,growth inhibition,[3]; at 3.7 µM,-2%
same,growth inhibition,[3]; at 11.0 µM,-3%
same,growth inhibition,[3]; at 33.0 µM,13%
same,growth inhibition,[3]; at 100.0 µM,72% (active)
same,growth inhibition,[4]; at 1.2 µM,4%
same,growth inhibition,[4]; at 3.7 µM,5%
same,growth inhibition,[4]; [16],3%
same,growth inhibition,[4]; at 11.0 µM,10%
same,growth inhibition,[4]; at 33.0 µM,24%
same,growth inhibition,[4]; [17],22%
same,growth inhibition,[4]; at 50.0 µM,43.1%
same,growth inhibition,[4]; at 100.0 µM,64%
same,growth inhibition,[5]; at 1.2 µM,4%
same,growth inhibition,[5]; at 3.7 µM,6%
same,growth inhibition,[5]; [16],18%
same,growth inhibition,[5]; at 11.0 µM,5%
same,growth inhibition,[5]; at 33.0 µM,18%
same,growth inhibition,[5]; [17],15%
same,growth inhibition,[5]; at 50.0 µM,42.6%
same,growth inhibition,[5]; at 100.0 µM,67%
same,growth inhibition,[6]; at 1.2 µM,-2%
same,growth inhibition,[6]; at 3.7 µM,-12%
same,growth inhibition,[6]; at 11.0 µM,-2%
same,growth inhibition,[6]; at 33.0 µM,1%
same,growth inhibition,[6]; at 100.0 µM,86% (active)
same,growth inhibition,[7]; [16],-2%
same,growth inhibition,[7]; [17],7%
same,growth inhibition,[7]; at 50.0 µM,42.3%
same,growth inhibition,[8]; at 1.2 µM,-9%
same,growth inhibition,[8]; at 3.7 µM,-5%
same,growth inhibition,[8]; at 11.0 µM,-10%
same,growth inhibition,[8]; at 33.0 µM,-2%
same,growth inhibition,[8]; at 100.0 µM,40%
same,growth inhibition,[9]; [16],-20%
same,growth inhibition,[9]; [17],-58%
same,growth inhibition,[9]; at 50.0 µM,12.7%
same,growth inhibition,[10]; at 1.2 µM,44%
same,growth inhibition,[10]; at 3.7 µM,55%
same,growth inhibition,[10]; [16],6%
same,growth inhibition,[10]; at 11.0 µM,72% (active)
same,growth inhibition,[10]; at 33.0 µM,80% (active)
same,growth inhibition,[10]; [17],78% (active)
same,growth inhibition,[10]; at 50.0 µM,90.5% (active)
same,growth inhibition,[10]; at 100.0 µM,90% (active)
same,growth inhibition,[11]; at 1.2 µM,0%
same,growth inhibition,[11]; at 3.7 µM,-1%
same,growth inhibition,[11]; at 11.0 µM,1%
same,growth inhibition,[11]; at 33.0 µM,24%
same,growth inhibition,[11]; at 100.0 µM,80% (active)
same,growth inhibition,[12]; at 1.2 µM,7%
same,growth inhibition,[12]; at 3.7 µM,3%
same,growth inhibition,[12]; at 11.0 µM,4%
same,growth inhibition,[12]; at 33.0 µM,1%
same,growth inhibition,[12]; at 100.0 µM,77% (active)
same,growth inhibition,[13]; at 1.2 µM,3%
same,growth inhibition,[13]; at 3.7 µM,7%
same,growth inhibition,[13]; at 11.0 µM,15%
same,growth inhibition,[13]; at 33.0 µM,41%
same,growth inhibition,[13]; at 100.0 µM,85% (active)
same,growth inhibition,[14]; [16],-7%
same,growth inhibition,[14]; [17],34%
same,growth inhibition,[14]; at 50.0 µM,41.2%
same,growth inhibition,[15]; at 1.2 µM,12%
same,growth inhibition,[15]; at 3.7 µM,2%
same,growth inhibition,[15]; at 11.0 µM,16%
same,growth inhibition,[15]; at 33.0 µM,31%
same,growth inhibition,[15]; at 100.0 µM,72% (active)
